These results are taken from PubChem BioAssay (Tox21).

Inconclusive results are not listed. A call without a number means that no potency is given here. The source made the active and inactive calls. The call rests on the fitted dose curve; in most records, active means well fitted activation curve with a large enough effect in the repeat runs; inconclusive means weak or mixed curves; inactive means no such curve, though single readings can be large or run the other way.

This experiment is described as follows: qHTS assay for small molecules that induce genotoxicity in human embryonic kidney cells expressing luciferase-tagged ATAD5 (AID 651632). Further: nearly all actives have a fitted effect of over 15% in size. To be noted: HEK293T ATAD5-luciferase induction, 16 h; series mostly up to 83.3 µM. The source says:
U.S. Tox21 Program National Center for Advancing Translational Sciences [NCATS] NIH Chemical Genomics Center [NCGC] U.S. Environmental Protection Agency [EPA] National Institutes of Environmental Health Sciences [NIEHS] National Toxicology Program [NTP] U.S. Food and Drug Administration [FDA] Tox21 Assay Overview: As cancer cells divide rapidly and during every cell division they need to duplicate their genome by DNA replication. The failure to do so results in the cancer cell death. Based on this concept, many chemotherapeutic agents were developed but have limitations such as low efficacy and severe side effects etc. A new cell based assay was developed to find the compounds that effectively block DNA replication either by directly damaging DNA or by inhibiting other cellular mechanisms. Enhanced Level of Genome Instability Gene 1 (ELG1; human ATAD5) protein levels increase in response to various types of DNA damage. Using a luciferase reporter-gene tagged with ATAD5, a cell-based assay [developed by Kyungjae Myung, NHGRI, NIH] was used to measure the induction of ATAD5 in human embryonic kidney cells (HEK293T). So, increase in luciferase activity can be used to identify the compounds that cause genetic stress.
Tox21 Assay Protocol Summary: For genotoxicity screening, 2,000 cells in 5 uL/well were dispensed into white, solid-bottom 1536-well plates using a Multidrop Combi (Thermo Scientific) dispenser. Following transfer of 23 nL compound or DMSO vehicle by a pin tool, the plates were incubated 16 hr at 37C and 5% CO2. 5 ul Amplite (AAT Bioquest, Inc.) was then added to each plate and following 30 min incubation at room temperature, luciferase activity was quantified on a ViewLux CCD-based plate reader.
For orientation: Quantitative high-throughput screening tests each substance at several concentrations.
Turning to `S=c1[nH][nH]c(=S)s1`, the Potency result is “inactive”.
Take `O=P(c1ccccc1)(c1ccccc1)c1ccccc1`: the Potency result is “inactive”.
On to `CC(=O)c1cccnc1`, for which the Potency entry is “inactive”.
With `CC(C)=CCC[C@H](C)CCO`, the Potency result was “inactive”.
Take `Cc1c(Cl)cccc1Nc1ccccc1C(=O)O`: the Potency result was “inactive”.
As for `Cc1ccc(NC(=O)c2ccc(CN3CCN(C)CC3)cc2)cc1Nc1nccc(-c2cccnc2)n1`, the Potency entry was “inactive”.
Take `N#Cc1ccc(CC(=O)c2cccc(C(F)(F)F)c2)cc1`: the Potency result is “inactive”.
On the same count and under the same terms, next, `Cc1c(-c2cccnc2)c2ccccc2n1CCCCC(=O)O`: “inactive”.
For `C=CCCC`, the Potency result was “inactive”.
In the case of `C[C@]12CCC(=O)C=C1[C@@H]1C[C@@H]1[C@H]1[C@@H]3[C@@H]4C[C@@H]4[C@@]4(CCC(=O)O4)[C@@]3(C)CC[C@@H]12`, the Potency result is “inactive”.
On to `Nc1ncnc2c1ncn2[C@@H]1O[C@H](CO)[C@@H](O)[C@H]1O`, for which the Potency entry is “inactive”.
Regarding `CCN(CCCCOC(=O)c1ccc(OC)c(OC)c1)C(C)Cc1ccc(OC)cc1` (stereo not given), the Potency entry is “inactive”.
Turning to `CC(CCl)OC(C)CCl` (stereo not given), the Potency entry is “inactive”.
Take `COc1ccc(C(=O)Nc2ccccc2)cc1[N+](=O)[O-]`: the Potency result was “inactive”.
Still for that read-out and setting: next, `OCC(O)c1ccccc1` (stereo not given): “inactive”; `OCCCO`: “inactive”; `C/C=C1\[C@H]2C=C(C)C[C@]1(N)c1ccc(=O)[nH]c1C2`: “inactive”.
Turning to `CCCCCO`, the Potency result is “inactive”.
Consider `Oc1ccc(Oc2ccccc2)cc1`, for which the Potency result was “inactive”.
Consider `CCCc1nc(C)c2c(=O)[nH]c(-c3cc(S(=O)(=O)N4CCN(CC)CC4)ccc3OCC)nn12`, for which the Potency entry was “inactive”.
Same read-out and setting: next, `CCCCCCCCC(=O)OCC(C)OC(=O)CCCCCCCC` (stereo not given): “inactive”; `C=CC(=O)OCCCCCCCCCC`: “inactive”.
Consider `CCc1c(C)[nH]c2c1C(=O)C(CN1CCOCC1)CC2` (stereo not given), for which the Potency result is “inactive”.
Still for that read-out and setting: next, `CC(C)C/C=C(\C=O)c1ccccc1`: “inactive”.
On the same count and under the same terms, next, `C=Cc1ccc(C=C)cc1`: “inactive”; `CC(C)(C(=O)O)c1ccc(C(O)CCCN2CCC(C(O)(c3ccccc3)c3ccccc3)CC2)cc1` (stereo not given): “inactive”; `CCC1=C(C)CN(C(=O)NCCc2ccc(S(=O)(=O)NC(=O)NC3CCC(C)CC3)cc2)C1=O` (stereo not given): “inactive”.
Take `COC=O`: the activation is -1.31% [at 8.08 µM] (inactive).
As to `O=C(Cl)c1ccc(F)c(Cl)c1`, the Potency result is “inactive”.
As to `CCCCCCCCS`, the Potency result is “inactive”.
The same measure, in the same setting: next, `CC1(C)C(=O)NC(=O)N1CO`: “inactive”; `Cc1nc2sccn2c(=O)c1CCN1CCC(=C(c2ccc(F)cc2)c2ccc(F)cc2)CC1`: “inactive”; `CCc1cnc(C(=O)O)c(C(=O)O)c1`: “inactive”.
With `CC(=O)CC/C=C(\C)CC/C=C(\C)CC/C=C(\C)CCC=C(C)C`, the Potency result was “inactive”.
Still for that read-out and setting: next, `Clc1nc2ccccc2nc1Cl`: “inactive”; `O=S(=O)(O)c1cc(Cl)c(Cl)cc1Cl`: “inactive”; `CC/C=C/CCO`: “inactive”.
Consider `[O-][n+]1ccc(Cl)cc1`, for which the Potency entry is “inactive”.
Take `CCOC(OCC)OCC`: the Potency entry is “inactive”.
In the case of `CCC[Si](OC)(OC)OC`, the Potency entry was “inactive”.
